# In the library only some 2% were active in any assay of this set; here they are far more common.
# PLAP act – activates human placental alkaline phosphatase | P05187 | purified PLAP enzyme, luminescent substrate read-out; active compounds read high | activation fold at 20 µM | actives 1.2% (n = 96,000); in the data active = activation fold above about 2
# GALR2 blocker – antagonists of human galanin receptor 2 (GALR2). O43603. GALR2-expressing cells, antagonist mode. inhibition, % at 4 µM. actives 0.39% (n = 140,000); in the data active = inhibition above about 27%;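 also: cells stimulated with galanin 1-16 at roughly its EC80; 0% = agonist challenge control and 100% = basal control without agonist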
# S1P2 ag – activates the human S1P2 receptor; actives 0.46% (n = 97,000); AID 729; O95136; activation, % at 4.5 µM; S1P2-expressing cell line, agonist reporter read-out; in the data active = activation above about 16%;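 also: 0% = vehicle low control and 100% = maximal reference agonist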
# Target sequence (O95136 whole entry, looked up): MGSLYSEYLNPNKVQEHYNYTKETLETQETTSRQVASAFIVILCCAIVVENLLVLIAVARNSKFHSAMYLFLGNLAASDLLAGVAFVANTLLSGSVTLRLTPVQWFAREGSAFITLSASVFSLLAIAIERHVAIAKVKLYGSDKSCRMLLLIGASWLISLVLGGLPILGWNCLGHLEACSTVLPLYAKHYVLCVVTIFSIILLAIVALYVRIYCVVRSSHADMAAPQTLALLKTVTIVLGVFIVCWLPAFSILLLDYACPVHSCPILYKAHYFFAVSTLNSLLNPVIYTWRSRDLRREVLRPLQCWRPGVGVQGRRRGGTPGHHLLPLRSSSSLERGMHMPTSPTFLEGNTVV
# S1P2 blocker – S1P2 (human) receptor antagonism. O95136. cell-based S1P2 antagonist assay, inhibition at 5 uM. AID 736. inhibition, % at 5 µM. actives 0.21% (n = 97,000); in the data active = inhibition above about 45%;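 also: CRE beta-lactamase reporter cells expressing human S1P2 stimulated with S1P; 0% = agonist at EC80 alone and 100% = agonist plus reference antagonist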
# GALR2 agonist – agonists of human galanin receptor 2 (GALR2) | GALR2-expressing cells, agonist activation read-out | AID 803 | actives 0.48% (n = 140,000) | O43603 | activation, % (no concentration beside the values); in the data active = activation above about 5%, passing the limit was not always enough;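 also: 0% = vehicle buffer wells and 100% = reference agonist at full effect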
# * marks the source's active call; other numbers are inactive results; nt = no result shown.
SMILES,PLAP act,GALR2 blocker,S1P2 ag,S1P2 blocker,GALR2 agonist
COCCCNC(=S)NNC(=O)c1ccc2c(c1)OCO2,2.2*,5,1,-4,-3
Cn1c(-c2sc(=S)n(-c3ccccc3)c2N)nc2ccccc21,1,19,32*,2,-2
Cc1cc(C)nc(Nc2nc3ccccc3[nH]2)n1,1.3,6,-2,-18,-2
Cc1nc(CCNC(=O)Cc2ccc(Cl)cc2)cs1,1.1,13,34*,10,-2
O=C(Nc1ccc(Cl)cc1)NC1(C(=O)NCCCN2CCOCC2)CCCCC1,2.7*,4,-5,4,-5
O=C(NCc1ccco1)c1cc2ccc(O)cc2oc1=O,1.3,-70,82*,-174,145*
O=C(CSc1ncnc2c1oc1ccccc12)NCc1ccc(F)cc1,0.9,12,0,-17,-2
CN(C)S(=O)(=O)CC12CCC(CC1=O)C2(C)C (configuration not stated),1.6,-21,0,-29,-1
Nc1nc(SCc2ccc([N+](=O)[O-])cc2)nc2nc3c(cc12)CCCC3,nt,-4,nt,nt,5.1*
Cc1c(C(=O)Nc2ccccc2N2CCOCC2)sc2nc3n(c(=O)c12)CCC3,1.1,nt,nt,nt,nt
CCN(CC)S(=O)(=O)c1ccc(Oc2ccccc2)cc1,0.8,-5,-8,-8,-1
Cn1c(=O)cc(NCc2ccccc2)[nH]c1=O,1,10,nt,nt,-2
CCCSc1ccc(-c2nn(-c3ccccc3)cc2/C=C(/C#N)C(=O)NCCCOC)cc1,nt,13,nt,nt,-1
CS(=O)(=O)c1ccc(Cl)c(NC(=O)c2ccc3ccccc3c2)c1,nt,-6,nt,nt,0
Cc1[nH]n(-c2ccc([N+](=O)[O-])cc2)c(=O)c1C=NCCN1CCN(C(=O)c2ccccc2)CC1,2*,-5,-1,-19,-1
Cc1nnsc1C(=O)Nc1cccc(Cl)c1Cl,nt,-9,-7,3,2
COc1cccc(CN2C(=O)C3CCCN3c3ccc(S(=O)(=O)N4CCOCC4)cc32)c1 (configuration not stated),1.5,-6,-3,10,-2
CCCCc1nc(SCC(=O)Nc2ccc(S(N)(=O)=O)cc2)n[nH]1,2*,6,1,-29,0
CCn1c(C)cc(/C=C2/NC(=O)N(CC(=O)Nc3cccc(C)c3)C2=O)c1C,nt,-10,nt,nt,8.0*
CCCOC(=O)c1ccc(Oc2cn[nH]c2-c2ccc(OCC)cc2O)cc1,1.4,-9,-5,-2,-1
N#CC1=C(N)Oc2cc(O)ccc2C1c1ccccc1 (configuration not stated),1.1,0,nt,nt,-1
CCCCCCNC(=O)c1c(N)n(/N=C/c2ccco2)c2nc3ccccc3nc12,nt,-1,3,-12,3
CCn1c(-c2ccc3[nH]c(C)c(C)c3c2)n[nH]c1=S,2.1*,0,-4,4,0
CCCn1nc(NC(=O)c2cccs2)c2cc3ccccc3nc21,1.1,24,6,10,2
COc1ccc(/C=N/Nc2snc(SC)c2C#N)cc1OC,1,18,-6,-12,5.1*
SMILES,PLAP act,GALR2 blocker,S1P2 ag,S1P2 blocker,GALR2 agonist
CC(Sc1n[nH]c(N)n1)C(=O)C12CC3CC(CC(C3)C1)C2 (configuration not stated),2*,1,-4,-19,-3
CCOC(=O)c1ccc(NC(=O)Cn2nnc(-c3ccccc3)n2)cc1,1,0,-7,-14,0
CC(O)C1C(=O)OC2(C)CC(C)(C)NC(=S)N12 (configuration not stated),nt,24,44*,-2,-3
C/C(=N\Nc1nc2c(s1)CCCC2)c1ccccc1,2.3*,14,-4,5,-3
COc1ccc(C(=O)Nc2nc3ccccc3[nH]2)cc1S(=O)(=O)N1CCCC1,2*,-5,-6,-8,-1
Cc1cc2ncc(-c3ccc(Cl)cc3)c(N)n2n1,2*,8,-8,22,-1
O=C1c2cccc3c([N+](=O)[O-])ccc(c23)C(=O)N1c1ccc(Cl)cn1,0.7,18,4,71*,2
N#CCCN(C(=O)CSc1nc(-c2ccccc2)cn1N)c1ccc(F)cc1,0.9,-6,-1,4,1
Cc1cc(C)c2nc(N3CCC(C(=O)NCCCN4CCCCC4)CC3)sc2c1,2*,-10,-4,10,0
CCc1cccc(NC(=O)CSCc2cc(=O)[nH][nH]2)c1,2.5*,-7,-4,-5,-1
CCCCNS(=O)(=O)c1ccc2nc(SCC(=O)Nc3ccccc3)[nH]c2c1,nt,0,nt,nt,-2
c1ccc(Nc2nc3ccccc3[nH]2)nc1,2.2*,13,-4,7,-2
O=C(/C=C/c1ccccc1)NNC(=O)c1cccc(Cl)c1,1,1,-1,-13,-2
COC(=O)COC(=O)c1ccc(-n2nnnc2SC)cc1,0.9,5,-3,25,-2
c1ccc(N2CCN(Cc3cn4cccnc4n3)CC2)cc1,0.9,-8,-3,7,0
Fc1ccc(C(c2nnnn2Cc2cccs2)N2CCN(C3CCCCC3)CC2)cc1 (configuration not stated),2.1*,0,-6,22,-1
COC(=O)c1ccc(Oc2coc3cc(OCc4ccc([N+](=O)[O-])cc4)ccc3c2=O)cc1,nt,-6,nt,nt,-1
CN(C)S(=O)(=O)c1cccc(-c2nn(-c3ccccc3)cc2/C=C(\C#N)c2nc3ccccc3[nH]2)c1,nt,-7,nt,nt,7.3*
Cc1ccc(N=Nc2c(=O)[nH]n3c(=O)cc(C)[nH]c23)cc1,2.1*,1,-5,10,-1
Cc1ccc(-c2cc(C(F)F)nc(NCC3CCCO3)n2)cc1 (configuration not stated),nt,-12,4,-10,5
COc1cccc2c(=O)n(CC(=O)N3CCCCC3)ccc12,1,5,-3,3,-2
CC(=O)c1ccc(-n2c(-c3cc(-c4ccco4)[nH]n3)n[nH]c2=S)cc1,2.6*,-2,2,-22,0
Cc1sc2nc(SCc3ccccc3)n(Cc3ccco3)c(=O)c2c1C,0.9,2,-9,12,-2
Cc1ccc(C(=O)N2CC(=O)Nc3ccc(F)cc3C2c2ccccc2)cc1[N+](=O)[O-] (configuration not stated),nt,8,nt,nt,-1
CCOc1ccc(C(C)NC(=O)Nc2ccccc2C(=O)OC)cc1 (configuration not stated),0.8,-8,-4,11,0
SMILES,PLAP act,GALR2 blocker,S1P2 ag,S1P2 blocker,GALR2 agonist
O=C(CSc1nnc2ccccn12)Nc1cccc(-c2nc3ccccc3s2)c1,nt,10,nt,nt,5.7*
C=CCn1c(=N)c(C#N)cc2c(=O)n3ccccc3nc21,nt,-7,9,-58,6
N#CC1=C(N)OC2=C(CCc3ccccc32)C1c1ccccc1 (configuration not stated),nt,-1,nt,nt,5.0*
COc1cc2c(cc1OC)C1=C(C#N)CC/C(=N\S(=O)(=O)c3ccccc3)N1CC2,1.5,-4,49*,-51,-1
COc1ccc(CCNc2nc(C)nc3c2oc2ccccc23)cc1OC,2*,6,-5,-15,-1
CCOC(=O)C1=C(CSc2n[nH]c(N)n2)NC(=O)NC1C (configuration not stated),2.4*,-7,-2,14,-2

# Screening data deposited in PubChem by several laboratories.
